A selection: hits, their analogues and other compounds. The true share with any hit is near 6.1%.
VP16 counter – VP16 counterscreen qHTS for inhibitors of ROR gamma transcriptional activity. Drosophila S2 Gal4-VP16 UAS-luciferase, luminescence, 20 h. Potency, µM (series often up to 53.6 µM), hits mostly inhibitors. 310,000 compounds, 3.5% hits. AID 2546, 2010;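 also: Gal4-VP16 expression switched on by copper sulfate through the metallothionein promoter; nearly all actives have a fitted effect of over 50% in size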
ATXN viability – Viability Counterscreen for Primary qHTS for Inhibitors of ATXN expression. 400,000 compounds, 0.49% hits. Potency, µM (doses to about 56.7 µM), actives largely listed as cytotoxic. AID 651635, 2014. S2 cells (HEK-293 line with an ATXN2-luciferase reporter) viability, CellTiter-Fluor protease fluorescence, 24 h; also: nearly all actives have a fitted effect of over 40% in size
ATXN2 expr inh – Primary qHTS for Inhibitors of ATXN expression | HEK-293 ATXN2-luciferase reporter, luminescence, 24 h | Potency, µM (series often up to 57 µM), most hits filed as inhibitors | 360,000 compounds, 0.72% hits | AID 1745845, 2022; also: nearly all actives have a fitted effect of over 55% in size
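ATXN2-luciferase reporter cells (luciferase flanked by upstream and downstream ATXN2 gene portions) were treated 24 h at 37 °C with compounds at up to 57 uM. SteadyGlo luminescence gave expression; GF-AFC fluorescence gave viability.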
TGFb inhibitor – qHTS for Inhibitors of TGF-b; HepG2 CAGA-GFP TGF-b/SMAD3 reporter, GFP fluorescence, 18 h; TGF-beta stimulated, 500 pg/mL final; Potency, µM (doses to about 46.1 µM), hits mostly inhibitors; AID 588855, 2011; 410,000 compounds, 1.2% hits; also: nearly all actives have a fitted effect of over 65% in size
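Per well, imaged GFP fluorescence of HEPG2 CAGA-GFP cells gives the signal; cells get compound, then TGF-beta (500 pg/mL final), 18 h at 37 degrees C; %Activity versus -TGF-beta and +DMSO controls.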
HepG2 viability – qHTS for Inhibitors of TGF-b: Cytotox Counterscreen; HepG2 CAGA-GFP viability, ATP luminescence, 18 h; Potency, µM (top dose mostly 46.1 µM), most hits filed as cytotoxic; 410,000 compounds, 0.76% hits
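CellTiter-Glo luminescence gave cytotoxicity after 18 hours at 37 degrees C. The cells were HepG2 CAGA-GFP in 1% FBS DMEM, stimulated with 500 pg/mL TGF-beta after compound addition. %Activity was normalised to no-cell wells (complete cell-killing) and DMSO (no toxicity), and curves were fitted and classified.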
RORgamma inh – qHTS for inhibitors of ROR gamma transcriptional activity; 310,000 compounds, 5.4% hits; Drosophila S2 Gal4-RORgamma UAS-luciferase reporter, 20 h; AID 2551, 2010; Potency, µM (doses to about 53.6 µM), hits mostly inhibitors; Nuclear receptor ROR-gamma (Mus musculus), P51450; also: nearly all actives have a fitted effect of over 60% in size
Target sequence (P51450 whole entry, looked up, the tested form may be a part): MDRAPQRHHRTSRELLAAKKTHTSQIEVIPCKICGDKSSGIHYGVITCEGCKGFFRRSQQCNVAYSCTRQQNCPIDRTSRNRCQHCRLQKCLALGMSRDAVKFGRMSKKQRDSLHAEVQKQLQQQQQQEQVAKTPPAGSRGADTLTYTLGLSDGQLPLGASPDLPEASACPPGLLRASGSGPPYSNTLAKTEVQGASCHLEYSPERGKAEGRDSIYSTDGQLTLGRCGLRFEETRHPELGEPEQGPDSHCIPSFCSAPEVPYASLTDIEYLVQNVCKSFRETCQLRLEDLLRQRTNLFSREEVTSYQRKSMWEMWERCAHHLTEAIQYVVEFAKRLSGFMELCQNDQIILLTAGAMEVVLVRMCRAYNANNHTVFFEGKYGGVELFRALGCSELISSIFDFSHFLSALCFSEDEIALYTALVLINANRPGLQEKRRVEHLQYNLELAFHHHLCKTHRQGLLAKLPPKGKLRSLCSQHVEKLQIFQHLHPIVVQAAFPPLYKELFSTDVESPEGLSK
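Using a luciferase readout, inhibitors were identified by reduced reporter activity in Drosophila cells coexpressing a copper-inducible Gal4–ROR gamma fusion and UAS-driven Photinus luciferase, incubated 20 hr after 700 uM copper sulfate.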
Of the large screens only hits and unclear results are named; the others gave an inactive call; ! = not active in a repeat. Calls follow the shape of the dose curve; as a rule, active = well fitted curve in the direction sought with a large enough effect; inconclusive = small, poorly fitted or top-dose-only effect, or another doubt; inactive = no such curve, though single readings can be large; an effect the other way counts as inactive or inconclusive.

Cc1c(CNCCCc2ccccc2)c(C(=O)O)c(C)n1Cc1ccc(Cl)cc1	ATXN viability inconclusive (no result: VP16 counter, RORgamma inh)
COc1ccc(CSCCNC(=S)Nc2ccccc2)cc1Cl	VP16 counter inconclusive, ATXN viability inconclusive, TGFb inhibitor inconclusive, RORgamma inh 4.5µM (no result: ATXN2 expr inh)
CCNC(=S)N/N=C/c1cccc(OCc2c(F)cccc2Cl)c1	VP16 counter 0.708µM, TGFb inhibitor inconclusive, RORgamma inh 0.708µM
COc1cccc(CNC(=O)Cn2c(=O)ccc3cc(S(=O)(=O)N4CCC(C)CC4)ccc32)c1	none (no result: VP16 counter, RORgamma inh)
O=C(NN=C1CCCC1)c1cc(Br)ccc1O	VP16 counter inconclusive, RORgamma inh inconclusive
CCCC(=O)O[C@]1(C(=O)COC(=O)CC)CC[C@H]2[C@@H]3CCC4=CC(=O)CC[C@]4(C)[C@H]3[C@@H](O)C[C@@]21C	none (no result: VP16 counter, TGFb inhibitor, HepG2 viability, RORgamma inh)
Cc1c(/C=N\NC(=O)c2csc3ccccc23)cnn1C	RORgamma inh inconclusive
Cn1nnc(NC(=S)NC(=O)c2cccc3c(Br)cccc23)n1	VP16 counter 2.8µM, RORgamma inh 0.89µM
CCCc1cc(Nc2ccccc2OCC)n2ncnc2n1	VP16 counter inconclusive, RORgamma inh 11µM
Cc1ccccc1CSCCNC(=S)Nc1ccccc1	VP16 counter 7.1µM, RORgamma inh 2.2µM
CN1CCN(C(=S)NC(=O)c2ccc(Br)cc2)CC1	VP16 counter 1.1µM, RORgamma inh 0.89µM
Cc1ccccc1N1CCN(C(=O)C2CCC(=O)N(C3CCCC3)C2)CC1 (stereo not given)	none
Cc1cc(C)c(Cn2c(=O)n(CCCCC(=O)NCc3ccccc3Cl)c(=O)c3ccccc32)c(C)c1	none (no result: VP16 counter, RORgamma inh)
Oc1c(Cl)cc(Cl)c2cccnc12	VP16 counter inconclusive, ATXN viability inconclusive, ATXN2 expr inh 24.3µM!, TGFb inhibitor inconclusive, RORgamma inh 0.0794µM
CN(C)CC1CC/C(=C\c2ccc(O)cc2)C1=O (stereo not given)	ATXN2 expr inh inconclusive, TGFb inhibitor inconclusive (no result: VP16 counter, ATXN viability, RORgamma inh)
c1ccc(CNc2c(-c3cccc(SC4CCCCC4)c3)nc3ccccn23)cc1	ATXN viability inconclusive, TGFb inhibitor inconclusive (no result: VP16 counter, RORgamma inh)
COc1cc(OC)cc(C(=O)Nc2cc(-c3nc4ccccc4[nH]3)ccc2C)c1	ATXN viability inconclusive, ATXN2 expr inh inconclusive (no result: VP16 counter, RORgamma inh)
Cc1ccc(C(=O)NC(=S)Nc2cccc(NC(=O)c3ccccc3Cl)c2)cc1[N+](=O)[O-]	VP16 counter 3.98µM, RORgamma inh 5.62µM
FC(F)(F)c1ccc(C2[C@H]3CN(Cc4cccnc4)[C@H](c4ccccc4)C34CC2(c2cccnc2)C4)cc1 (stereo not given in full)	VP16 counter inconclusive, ATXN viability inconclusive, ATXN2 expr inh inconclusive, TGFb inhibitor 8.91µM
COc1ccc(-c2nc3ccc(C)cn3c2NCc2ccccc2)cc1SC1CCCCC1	ATXN viability 16µM, TGFb inhibitor 20µM (no result: VP16 counter, RORgamma inh)
Cc1ccc(C)c(NC(=O)c2cnn(-c3cccc(F)c3)c2C2CCN(C(=O)OC(C)(C)C)CC2)c1	ATXN viability inconclusive, ATXN2 expr inh inconclusive, TGFb inhibitor inconclusive (no result: VP16 counter, RORgamma inh)
C[C@]12C[C@@](C)(C=C1/C=C/c1ccccc1)C(=O)C[C@H]2c1ccccc1	none (no result: ATXN viability, ATXN2 expr inh, TGFb inhibitor, HepG2 viability)
Cc1csc(C(C)N(C)C(=O)c2cnn(-c3nccc(-c4cc(C)sc4C)n3)c2C)n1 (stereo not given)	none (no result: VP16 counter, ATXN2 expr inh, TGFb inhibitor, HepG2 viability, RORgamma inh)
Cc1ccc(NC(C)C(=O)N/N=C/c2ccc([N+](=O)[O-])s2)cc1 (stereo not given)	VP16 counter inconclusive, TGFb inhibitor inconclusive, RORgamma inh inconclusive
O=C1N(Cc2cccc(Cl)c2)C[C@@H]2C[C@@H](c3cccn3-c3cccnc3)N3CCC[C@@]123	ATXN viability inconclusive, ATXN2 expr inh inconclusive, TGFb inhibitor 16µM
O=C(N/N=C/c1ccoc1)c1cc(Br)ccc1O	VP16 counter 3.98µM, RORgamma inh 3.55µM
Cc1cc(C)c(OCC(=O)Nc2ccc(S(=O)(=O)N3CCOCC3)cc2)c(C)c1	VP16 counter inconclusive, ATXN viability inconclusive, RORgamma inh 11µM
Fc1ccccc1COc1ccc(/C=N/NC(=S)NCc2ccccc2)cc1	VP16 counter 1µM, RORgamma inh 0.891µM
Cc1ccc(NC(=S)NCc2ccc3c(c2)cc(C)n3C)c(C)c1	VP16 counter 12.6µM, ATXN viability inconclusive, TGFb inhibitor inconclusive, RORgamma inh 1µM (no result: ATXN2 expr inh)
CC(=O)c1ccc(-c2cc(F)cc3c2OC(CNC(=O)Cc2cn4ccsc4n2)C3)s1 (stereo not given)	none (no result: VP16 counter, ATXN2 expr inh, TGFb inhibitor, HepG2 viability, RORgamma inh)

High-throughput results deposited in PubChem BioAssay by National Center for Advancing Translational Sciences (NCATS).
